# Screening data as filed in PubChem.
# KB-3-1 cytotox: KB-3-1 parental cell cytotoxicity; KB-3-1 viability, CellTiter-Glo ATP luminescence, 72 h; Potency, µM (titrated, usually from 46.1 µM), most hits filed as cytotoxic; actives 1.4% (n = 400,000); AID 1347075; further: on the % scale 0 is the no-effect control and ±100 the full control effect; nearly all actives have a fitted effect of over 60% in size
#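 72 h, 37 °C compound treatment of KB-3-1 parental cells; CellTiter-Glo added, 10 min, luminescence read. Data corrected against DMSO-only plates and normalized before curve fitting.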
# SW480 rerep: inducers of DNA re-replication in SW480 colon cancer cells; SW480 DNA re-replication, Hoechst DNA content imaging, 48 h; Potency, µM (highest dose often 46.1 µM), for the others: top-dose re-replication activation, usual class: activators; actives 1.8% (n = 340,000); further: % of control where 0% means no effect; nearly all actives have a fitted effect of over 55% in size
#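 Compounds, transferred as 23 nL by pin tool, were incubated with cells for 48 hr; DNA content per nucleus was then quantified by Hoechst staining and fluorescence plate imaging.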
# PINK1 modulator: PINK1 expression modulation; PINK1 immunofluorescence, high-content cytometry, 24 h; Potency, µM (highest dose often 76.6 µM), for inactives: top-dose activation (PINK1 increase), most hits filed as activators; actives 0.2% (n = 410,000); active means well fitted activation curve with a large enough effect; inconclusive means small, poorly fitted or top-dose-only effect; cell line not stated here; further: % of control where 0% means no effect; nearly all actives have a fitted effect of over 65% in size
#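 Cells are seeded, rested 12 hours, then given compound at five concentrations or DMSO for 24 hours. After fixation, blocking and antibody staining, PINK1 amount and mitochondrial localization are scored; CCCP serves as control.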
# KB-V1 MDR tox: kills drug-selected multidrug resistant KB-V1 cells. KB-V1 MDR cells viability, CellTiter-Glo, 72 h. Potency, µM (top dose mostly 46.1 µM), hits mostly cytotoxic. actives 3.4% (n = 400,000); further: on the % scale 0 is the no-effect control and ±100 the full control effect; nearly all actives have a fitted effect of over 60% in size
#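 Following 72 h at 37 degrees C with compound, KB-V1 cell viability was read by CellTiter-Glo luminescence, medium being phenol-red-free DMEM plus 10% FBS; concentration-response parameters came from normalized, curve-fitted qHTS data.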
# MCF10A rerep: DNA re-replication induction in MCF 10a cells. MCF 10A DNA re-replication, Hoechst nuclear intensity, 48 h. Potency, µM (top dose mostly 46.1 µM), for the others: top-dose activity, positive = re-replication, hits mostly activators. actives 2.9% (n = 350,000). AID 624296; further: % of control where 0% means no effect; nearly all actives have a fitted effect of over 50% in size
# * marks the source's active call; other numbers are inactive results; i = inactive; ? = inconclusive; . = not tested or not shown; [ ] = another dose, or the depositor's remark. Most compounds without a hit are left out; they make up all but 6.7% or so of the library. Unless noted, the call rests on the fitted dose curve; in most records, active means well fitted curve in the direction sought with a large enough effect; inconclusive means small, poorly fitted or top-dose-only effect, or another doubt; inactive means no such curve, though single readings can be large; an effect the other way counts as inactive or inconclusive. Potency means the concentration at half of the fitted maximal effect.
SMILES,KB-3-1 cytotox,SW480 rerep,PINK1 modulator,KB-V1 MDR tox,MCF10A rerep
CN(C)c1ccc(N=O)cc1,i,.,0%,?,.
CCCc1c(-c2ccccc2F)ncn1CCc1ccccc1OC,?,.,?,16µM*,.
C=CCn1c(O)c(C(C)=NCc2cc(OC)cc(OC)c2)c(=O)[nH]c1=O,5.2µM*,5%,-2%,3.3µM*,?
O=C(/C=C/c1ccccc1)C1C(=O)c2ccccc2C1=O,?,-6%,-1%,3.7µM*,?
CC1(C)C(=O)CCC2C1=CCC1C2CCC2(C)C(O)CCC12 (stereo unspecified),i,-1%,1%,i,7%
CCOC(=O)c1c(N)n(CCN2CCCCC2)c2nc3ccccc3nc12,i,19%,.,i,?
CC(C)(C)c1ccc(C(=O)NC(=S)Nn2cnnc2)cc1,i,1%,4%,i,?
Cc1ccc(-c2nc3c(=O)n(C)c(=O)nc-3n(C)n2)cc1,2.6µM*,.,-1%,7.3µM*,.
CC([C@H](O)c1ccccc1)N(C)C (stereo partly specified),.,-6%,-1%,.,-4%
c1ccc2c(CN3CCOCC3)c[nH]c2c1,i,-33%,3%,i,-3%
O=c1n(Cl)c(=O)n(Cl)c(=O)n1Cl,.,-6%,.,.,0%
C=CCn1c(O)c(C(C)=NCc2cccnc2)c(=O)[nH]c1=O,i,9%,-2%,i,4%
O=P(Oc1ccccc1)(Oc1ccccc1)C(Nc1ccccc1)c1ccccc1 (stereo unspecified),?,18%,1%,13µM*,?
COC(=O)C1=C(c2cccc(OCc3ccccc3)c2)C[C@@H]2CC[C@H]1N2C(=O)NCc1ccc2[nH]ccc2c1,?,-2%,1%,i,5.2µM*
Cc1cc(Cl)ccc1OCCCC(=O)NCc1cccs1,i,?,?,26µM*,?
CCC1(CC)C(=O)NC(=O)N(C)C1=O,.,-1%,.,.,5%
CCCOc1ccc(C2SCC(=O)Nc3c2c(C)nn3-c2cccc(C)c2)cc1OC (stereo unspecified),?,.,5%,i,.
CCn1c(O)c(/C=N/NC(=O)c2ccccc2)c(=O)n(CC)c1=S,?,18µM*,-1%,i,?
Cc1nn(Cc2ccccc2)c(Cl)c1C(=O)OC(C)C(=O)Nc1ccc(F)cc1Cl (stereo unspecified),i,7%,15%,3.3µM*,21µM*
O=C1C(I)=CC(=C(c2cc(I)c(O)c(I)c2)c2ccccc2C(=O)O)C=C1I,.,-3%,.,.,?
Cc1ccc(-n2c(/C=C\c3ccc(F)c(F)c3)nc3ccccc3c2=O)c(C)c1,2.9µM*,.,0%,4.1µM*,.
O=C(NC(=O)c1c(F)cccc1F)Nc1cc(Cl)c(OC(F)(F)C(F)C(F)(F)F)cc1Cl (stereo unspecified),.,1%,.,.,19%
COc1ccc(NC(=O)CN(C)S(=O)(=O)c2ccc3[nH]c(=O)oc3c2)cc1,i,?,0%,i,4%
C[C@]12CC[C@H]3[C@@H](CCC4=CC(=O)CC[C@@]43C)[C@@H]1CC[C@@H]2O,10µM*,-10%,-1%,3.7µM*,7%
CC(=O)OC1C(=O)[C@]2(C)C(O)CC3OC[C@]3(OC(C)=O)C2[C@@H](OC(=O)c2ccccc2)[C@]2(O)CC(O)C(C)=C1C2(C)C (stereo partly specified),.,.,7%,.,.
SMILES,KB-3-1 cytotox,SW480 rerep,PINK1 modulator,KB-V1 MDR tox,MCF10A rerep
O=[N+]([O-])c1ccc(C[n+]2c(-c3ccccc3)cc(-c3ccccc3)cc2-c2ccccc2)cc1,?,-1%,1%,i,24%
O=C(Nc1ccc2c(c1)OCO2)c1cccn(Cc2cccc([N+](=O)[O-])c2)c1=O,i,.,1%,i,.
CC1CC2C(C(O)CC3(C)C(O)CCC23)C2(C)CCC(=O)C=C12 (stereo unspecified),12µM*,6%,0%,6.5µM*,7%
Cc1nn(Cc2ccccc2Cl)c(Cl)c1C(=O)OCC(=O)NC(=O)NC1CCCCC1,i,-11%,-2%,16µM*,?
Cc1cc(=O)n(-c2ccccc2)n1C,?,13%,1%,i,?
COc1ccc(/C=C2\Oc3cc(OC(=O)N4CCOCC4)ccc3C2=O)c(OC)c1,i,?,?,i,-3%
CCN(CC)CCCOC(=O)C(OC(C)C)(c1ccccc1)c1ccccc1,?,?,-5%[38.3 µM],8.2µM*,2%
CC(C)Oc1cccc(NC(=O)c2cccn(Cc3ccc4c(c3)OC(F)(F)O4)c2=O)c1,?,?,6%,i,13µM*
N#Cc1cc2c(nc1SCC(=O)Nc1ccc(OC(F)(F)F)cc1)C1CCN2CC1,?,.,14%,i,.
CC(C)(O)/C=C/C(=O)[C@](C)(O)C1[C@H](O)C[C@@]2(C)C3CC=C4C(C[C@H](O)[C@@H](O)C4(C)C)[C@]3(C)C(=O)C[C@]12C (stereo partly specified),?,?,?,i,1.3µM*
COc1ccc2c(c1)/C(=C/c1cnc[nH]1)C(=O)N2,?,?,0%,10µM*,?
O=C(Nc1ccc(Br)cc1C(=O)c1ccccc1Cl)c1ccccc1F,.,.,2%,.,.
COc1cccc(C2SCC(=O)Nc3c2c(C)nn3-c2ccc(C)c(Cl)c2)c1OC (stereo unspecified),i,.,4%,i,.
CC(C)(C)OC(=O)c1c(N)n(Cc2ccco2)c2nc3ccccc3nc12,i,?,2%,i,?
Cc1ccc(N2C(=O)NC(=O)/C(=C/C=C/c3ccco3)C2=O)cc1,?,16µM*,-3%,18µM*,9.2µM*
COC(=O)C1=C(C(=O)OC)C2OC1c1cc3ccccc3cc12,i,13µM*,-1%,i,?
